Only a selection was taken, and hits are over-represented in it overall.
MgrA-DNA mod: S. aureus MgrA activity modulators, primary screen, biochemical, S. aureus Newman, fluorescence polarization | AID 602314, 2012 | inhibition, % (concentration not given with the values) | MgrA-DNA binding | 0.13% of 84,000 active; in the data active = inhibition above about 30%, passing the limit was not always enough;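 note: higher means less MgrA bound to DNA so lower polarization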
Hits are given with their value; 0 = inactive.

SMILES	MgrA-DNA mod
C=C[C@H]1CN2CC[C@H]1C[C@@H]2[C@H](O)c1ccnc2ccccc12	0
O=[N+]([O-])c1ccc(N2CCCC2)c2nonc12	52
CNC(=O)Oc1cccc(C)c1	0
CCCCC1C(=O)NC(=S)NC1=O	0
CCN1C(=O)NC(=O)/C(=C\c2cn(CC(=O)N3CCCCC3C)c3ccccc23)C1=O (configuration not stated)	0
C(#CC1(N2CCOCC2)CCCCC1)c1ccccc1	0
CC1(C)C(C=C(Cl)Cl)C1C(=O)OC(C#N)c1cccc(Oc2ccccc2)c1 (configuration not stated)	0
COc1ccc(NC(c2c[nH]c3ccccc23)P2(=S)OCC(C)(C)CO2)cc1 (configuration not stated)	0
COC(=O)C1=CN2C(C=C1)C(C(=O)OC)(C(=O)OC)[C@@H](c1cccnc1)[C@@H]2C#N (some centres not stated)	52
CC(C)(C)C1CCC(N2CCOCC2)CC1 (configuration not stated)	0
